The full ranking holds about 18,000 sequences; the median of “log2 normalized intensity” is about 0.36, and the highest 2% start at about 7.3. What follows is part of a selection rich in the highest values, with near analogues and random picks from the rest.

In the assay the target is T1, HNF4alpha8 (COS-7 nuclear extract) (Homo sapiens, UniProt P41235-5 1-452).
T1 sequence: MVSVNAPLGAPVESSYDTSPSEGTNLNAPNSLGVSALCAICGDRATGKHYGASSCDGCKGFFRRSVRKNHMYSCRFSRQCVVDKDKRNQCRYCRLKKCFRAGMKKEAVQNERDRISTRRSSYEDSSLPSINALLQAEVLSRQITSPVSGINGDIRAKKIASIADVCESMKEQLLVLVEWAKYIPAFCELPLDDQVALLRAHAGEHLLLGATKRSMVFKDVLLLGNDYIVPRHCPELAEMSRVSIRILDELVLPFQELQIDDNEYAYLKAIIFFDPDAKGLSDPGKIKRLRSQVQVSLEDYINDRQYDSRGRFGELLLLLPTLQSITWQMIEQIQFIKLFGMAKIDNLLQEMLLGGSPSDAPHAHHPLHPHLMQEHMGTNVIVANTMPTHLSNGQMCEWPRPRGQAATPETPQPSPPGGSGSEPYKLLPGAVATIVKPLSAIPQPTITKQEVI
The assay can be described thus: protein-binding microarray; COS-7 nuclear extract on double-stranded Agilent 4x180k PBM; binding buffer, salt, pH and temperature not given in the material; high values mean tight binding. To be noted: chain copies: 2; label: 3' end of strand 1 on the slide; dsDNA, one strand shown. In a few lines:
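The binding signal is Agilent software's gProcessedSignal after background correction and normalization. Arrays were a custom Agilent SurePrint G3 4x180k design of double-stranded ~60-nt oligonucleotides with ~44,000 test sequences in quadruplicate, probed with nuclear extracts of COS-7 cells transiently expressing a human HNF4α isoform. Scans were made at 2-µm resolution on an Agilent G2565CA scanner.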
With “CAGAGGACAGGTTTCCTGAGTTACAGATAAGCCTAGGGAGATTAGAGTATCGGTCGA”, the binding signal was determined as -0.778 log2 normalized intensity.

Take “GTCAGAGTGCTGCATGCAAAAAGGCTGACCGCCTAGGGAGATTAGAGTATCGGTCGA”: the binding signal stood at 1.75 log2 normalized intensity.

Take “GAGGCTTTGAGTCATTGAGGCTTTGCCTTAGCCTAGGGAGATTAGAGTATCGGTCGA”: the binding signal worked out at -0.699 log2 normalized intensity.

For “AGTTTGGTGGACTTTGGCCGTGAAGCCGTCGCCTAGGGAGATTAGAGTATCGGTCGA”, the binding signal came to 6.75 log2 normalized intensity.

As to “AATGCCCAGGATTCCTTTTTCACTGCTCACGCCTAGGGAGATTAGAGTATCGGTCGA”, the binding signal was determined as -0.85 log2 normalized intensity.

As to “TTACAGTGTGAATCTCCAACAAGGCAGGAGGCCTAGGGAGATTAGAGTATCGGTCGA”, the binding signal amounted to -0.531 log2 normalized intensity.

Take “AAGTCCAAAGTTCTTGGCCAGGCATGGAGAGCCTAGGGAGATTAGAGTATCGGTCGA”: the binding signal stood at 2.75 log2 normalized intensity.

On to “TGACCTTTGCCTCATTCTTATTGCCTCATGGCCTAGGGAGATTAGAGTATCGGTCGA”, for which the binding signal worked out at 4.2 log2 normalized intensity.

For “GTCTAGCGCAAATGATCAAAGGTTGGTTTTGCCTAGGGAGATTAGAGTATCGGTCGA”, the binding signal was 4.43 log2 normalized intensity.

With “GGTCAAAGGTCAGTTTCTTTAAGACAAGTGGCCTAGGGAGATTAGAGTATCGGTCGA”, the binding signal was determined as 5.86 log2 normalized intensity.

For “GGACTTGATCCATTCTACCCCTGTGGTTGAGCCTAGGGAGATTAGAGTATCGGTCGA”, the binding signal was 2.5 log2 normalized intensity.

Regarding “TCGAATGGTATGCTAGAGTACTTGGACTTTGCCTAGGGAGATTAGAGTATCGGTCGA”, the binding signal was determined as 7.5 log2 normalized intensity.

In the case of “TGAGTATCCAAAGGTCAGTGACAAATGTCAGCCTAGGGAGATTAGAGTATCGGTCGA”, the binding signal came out at 4.51 log2 normalized intensity.

With “AAGGGAGAAAGACATGTTTCTAACTGCCCGGCCTAGGGAGATTAGAGTATCGGTCGA”, the binding signal is 0.0984 log2 normalized intensity.

For the sequence “ATGTGGTCCTAAGACTAACCTTTGACCATCGCCTAGGGAGATTAGAGTATCGGTCGA”, the binding signal worked out at 8.15 log2 normalized intensity.

With “TGATGACTTTTGACCCCAGGGGAAACTCCAGCCTAGGGAGATTAGAGTATCGGTCGA”, the binding signal stood at 5.06 log2 normalized intensity.

Take “GTGTGGGACTTTGGTCTGCTGAGTCTCATGGCCTAGGGAGATTAGAGTATCGGTCGA”: the binding signal was 2.52 log2 normalized intensity.

As to “GTTGGTTTCTGGGATTTGTACAAGTGATTGGCCTAGGGAGATTAGAGTATCGGTCGA”, the binding signal was 1.63 log2 normalized intensity.

For the sequence “AAAGGGCAAAGGTCAGCTCATTCCCTAGGGGCCTAGGGAGATTAGAGTATCGGTCGA”, the binding signal worked out at 6.71 log2 normalized intensity.

“CTGGACTTTGGCTGCAAAATTTGAACAAAAGCCTAGGGAGATTAGAGTATCGGTCGA”: the binding signal stood at 2.14 log2 normalized intensity.

Take “AGGCCGGTTGGCCAGGTTCCTCCACCGTCAGCCTAGGGAGATTAGAGTATCGGTCGA”: the binding signal worked out at -0.785 log2 normalized intensity.

Take “GGCTGCAGAGGTTTCGCAAGGACGTGACCTGCCTAGGGAGATTAGAGTATCGGTCGA”: the binding signal worked out at 3.33 log2 normalized intensity.

With “GACATAAATCACATTGTTAGCATAGCCTATGCCTAGGGAGATTAGAGTATCGGTCGA”, the binding signal was -0.813 log2 normalized intensity.

In the case of “GACCTTTGCCCTCTGGCCCTTAAAGGCTTTGCCTAGGGAGATTAGAGTATCGGTCGA”, the binding signal was determined as 7.8 log2 normalized intensity.

For the sequence “TATAGTTTATCTACCTTTGTACCTTTAGTAGCCTAGGGAGATTAGAGTATCGGTCGA”, the binding signal worked out at 4.65 log2 normalized intensity.

Consider “GCTTGTTCTCTCCCCCAACCCCACCTTCATGCCTAGGGAGATTAGAGTATCGGTCGA”, for which the binding signal was 4.61 log2 normalized intensity.

With “CATAGCAAGAGTGACCTTTGCTCCAGTTCCGCCTAGGGAGATTAGAGTATCGGTCGA”, the binding signal was found to be 8.19 log2 normalized intensity.

As for “GATCAAGAGGAAGATCTTTTTGATGACTTTGCCTAGGGAGATTAGAGTATCGGTCGA”, the binding signal is 0.895 log2 normalized intensity.

For the sequence “ATGTGGTATTAACATGTAAATATGACCTTTGCCTAGGGAGATTAGAGTATCGGTCGA”, the binding signal was 8.01 log2 normalized intensity.

As to “TTTATAATCCTAGCTTGGTTTTTCTGGGACGCCTAGGGAGATTAGAGTATCGGTCGA”, the binding signal was found to be 0.942 log2 normalized intensity.

For the sequence “CATCTGAACTCTTCATGGACTCCTCTTATCGCCTAGGGAGATTAGAGTATCGGTCGA”, the binding signal came to 2.06 log2 normalized intensity.

Take “CTCATGTGGTCCTAAAATTGACCTTTGATCGCCTAGGGAGATTAGAGTATCGGTCGA”: the binding signal is 11 log2 normalized intensity.

For “ACTTTGGACTTGGGACTTTCGAGTTAATGCGCCTAGGGAGATTAGAGTATCGGTCGA”, the binding signal worked out at 4.67 log2 normalized intensity.

Turning to “TTTTGCTCTGATCCTAGTCTTTGCCCCACTGCCTAGGGAGATTAGAGTATCGGTCGA”, the binding signal was 3.94 log2 normalized intensity.

For the sequence “GCTGACCTTTGGTCTAAACCTACTTAGATCGCCTAGGGAGATTAGAGTATCGGTCGA”, the binding signal was 4.73 log2 normalized intensity.

As to “CTGCCTTTCCCAGATGGATTGATAGACTTAGCCTAGGGAGATTAGAGTATCGGTCGA”, the binding signal amounted to 0.78 log2 normalized intensity.

As for “CCCTGAGTAGTTCTTCTGGTTAGTTTTTCAGCCTAGGGAGATTAGAGTATCGGTCGA”, the binding signal is 1.66 log2 normalized intensity.

As for “CGCTCCCCGACCTCCTGCTGCAGCTCTGGGGCCTAGGGAGATTAGAGTATCGGTCGA”, the binding signal was -0.577 log2 normalized intensity.

As to “GTGAGTGTGTTGGCAAGAGATCTGCAGGGTGCCTAGGGAGATTAGAGTATCGGTCGA”, the binding signal was found to be 1.02 log2 normalized intensity.

As to “GCAGTTTTTGATCAAGGAGGACTTTGGAATGCCTAGGGAGATTAGAGTATCGGTCGA”, the binding signal is 7.54 log2 normalized intensity.

In the case of “GGGACTAGCCTTATCTCAGATGAGACTTTGGCCTAGGGAGATTAGAGTATCGGTCGA”, the binding signal came to 2.03 log2 normalized intensity.

With “CTTGACTTTGGACTTTCAAAAGTTAAGGTCGCCTAGGGAGATTAGAGTATCGGTCGA”, the binding signal came out at 3.98 log2 normalized intensity.

For the sequence “CCTAAACCTGCAAACCTTTGACCTTTCCATGCCTAGGGAGATTAGAGTATCGGTCGA”, the binding signal amounted to 6.22 log2 normalized intensity.

Take “TCCCTGAAGGCCAGGCAGCACAATTTGTGTGCCTAGGGAGATTAGAGTATCGGTCGA”: the binding signal is -0.959 log2 normalized intensity.

On to “ACAAAGAAATGTAACCTTTGGCCAATTGCAGCCTAGGGAGATTAGAGTATCGGTCGA”, for which the binding signal worked out at 5.13 log2 normalized intensity.

Consider “AAAGTTCTGCTGAGTATCCAAAGGTCAGTGGCCTAGGGAGATTAGAGTATCGGTCGA”, for which the binding signal came out at 6.24 log2 normalized intensity.

As to “AAACAGAGGCTGAAATGGTTACAAAGGTCAGCCTAGGGAGATTAGAGTATCGGTCGA”, the binding signal was 5.42 log2 normalized intensity.

Values taken from article PMC10726135, “HNF4α isoforms regulate the circadian balance between carbohydrate and lipid metabolism in the liver”.
